# Screens from PubChem.
# APOBEC3A inh: APOBEC3A ssDNA deaminase inhibitors, primary screen, selectivity assay for APOBEC3G inhibitor project, biochemical, FAM/TAMRA oligo cleavage fluorescence. inhibition, % at 20 µM. recombinant A3A, FAM/TAMRA ssDNA deamination fluorescence. DNA dC->dU-editing enzyme APOBEC-3A (Homo sapiens), P31941. hit rate 0.41% among 330,000;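 active = at least 40% inhibition at 20 µM here, with at most 30% in a related deaminase screen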;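 also: plate controls were A3A with DMSO for no effect and wells lacking A3A enzyme for full effect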
# Target sequence (P31941 whole entry, looked up): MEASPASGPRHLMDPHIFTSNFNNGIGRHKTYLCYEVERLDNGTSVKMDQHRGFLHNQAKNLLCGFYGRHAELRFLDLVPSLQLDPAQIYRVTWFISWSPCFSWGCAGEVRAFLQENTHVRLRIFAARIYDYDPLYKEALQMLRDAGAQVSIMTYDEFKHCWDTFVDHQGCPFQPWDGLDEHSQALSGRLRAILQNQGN
# NadD inh: inhibitors of S. aureus NadD, primary screen, biochemical, colorimetric, uHTS. Nicotinate-nucleotide adenylyltransferase NadD (Staphylococcus aureus N315). purified NadD enzyme, colorimetric absorbance read-out. inhibition, % at 20 µM. hit rate 0.78% among 360,000; in the data active = inhibition above about 26%
# H9c2 TAG inh: inhibitors of triacylglycerol accumulation, primary screen, cell-based, uHTS, fluorescence, H9c2 | H9c2 cells, Nile Red lipid (TAG) fluorescence; cells loaded with 200 µM oleic acid | hit rate 0.66% among 230,000 | AID 651582, 2012 | inhibition, % at 12.5 µM;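 active = pattern-corrected inhibition of lipid staining of at least 50% with the nuclear-stain viability signal not falling by more than 50%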;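 also: 0% = DMSO wells and 100% = triacsin C control wells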
# APOBEC3G inh: APOBEC3G DNA deaminase inhibitors, primary screen, biochemical, fluorescence, single-stranded DNA substrate, uHTS; DNA dC->dU-editing enzyme APOBEC-3G (Homo sapiens), Q9HC16; recombinant A3G, ssDNA deamination FAM/TAMRA fluorescence; inhibition, % at 20 µM; hit rate 0.28% among 330,000;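 active = inhibition of at least 40% at 20 µM, with no more than 30% in the related APOBEC3A deaminase screen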;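 also: plate controls were DMSO wells with A3G for no effect and wells lacking A3G enzyme for full effect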
# H9c2 protect: cardioprotection against H2O2-induced cell death, primary screen, uHTS, H9c2 cells, ATPLite luminescence; H9c2 cardiomyocytes, H2O2 injury protection, 2 h; hit rate 0.63% among 360,000; protection from H2O2 cell death, % at 20 µM;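 active = compounds giving at least 50% protection of heart cells from peroxide-induced death in the single-dose screen, raw or plate-pattern-corrected value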;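 also: 0% = DMSO wells with peroxide and 100% = DMSO wells without peroxide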
# PfG6PD inh: PfG6PD enzyme inhibitors, primary screen, biochemical, fluorescence intensity, uHTS; glucose-6-phosphate dehydrogenase-6-phosphogluconolactonase (Plasmodium falciparum 3D7); PfGluPho enzyme, NADPH resazurin-diaphorase fluorescence; inhibition, % at 20 µM; hit rate 0.78% among 350,000; AID 504690, 2011;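 active = inhibition reaching at least a set limit at 20 µM in the primary screen, cut at about 59% in these data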;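 also: 0% = DMSO wells with substrate and 100% = DMSO wells lacking glucose-6-phosphate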
# H9c2 TAG conf: triacylglycerol accumulation inhibitors, retest, confirmation, cell-based, single concentration, Nile Red fluorescence, H9c2; hit rate 71% among 990; H9c2 lipid accumulation; cells loaded with 200 µM oleic acid; shares compounds with H9c2 TAG inh; inhibition, % at 12.5 µM;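 active = mean inhibition across replicates of 40% or more; inactive = mean inhibition below 40%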;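 also: plate controls were DMSO only wells for no effect and Triacsin C treated wells for full effect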
# * marks the source's active call; other numbers are inactive results; . = not tested or not shown. An excerpt weighted towards active compounds, which were near 2.9% of everything screened.
SMILES,APOBEC3A inh,NadD inh,H9c2 TAG inh,APOBEC3G inh,H9c2 protect,PfG6PD inh,H9c2 TAG conf
C[C@H]1CN([C@@H](C)CO)C(=O)CCCn2nncc2CO[C@H]1CN(C)S(=O)(=O)c1ccc2ccccc2c1,.,3.2,-2.9,.,5.9,4.3,.
COc1ccc(CN2C(=O)C(C)Nc3ncnc(N4CCN(c5ccccc5)CC4)c32)cc1 (stereo unspecified),-2.0,7.4,-0.1,-3.8,31.6,6.9,.
O=S(=O)(Nc1cccc(-c2ccc3nncn3n2)c1)c1cc(F)ccc1F,3.5,2.0,7.9,-2.5,5.6,-9.1,.
O=C1N[C@@H](Cc2ccccc2)COC(=O)[C@@H](Cc2ccc(F)cc2)CC/C=C/C[C@@H]1CC(=O)N(CCO)Cc1ccccc1,0.6,-5.8,55.0*,-1.1,4.1,4.3,43.7*
C[C@@H]1CN([C@H](C)CO)C(=O)c2cc(NC(=O)Nc3cccc4ccccc34)ccc2O[C@H]1CN(C)Cc1ccc(C(F)(F)F)cc1,-2.8,23.1,9.6,-3.8,1.2,17.8,.
O=C(CSc1nc2ccc(Nc3nc(N4CCOCC4)nc(N4CCOCC4)n3)cc2s1)Nc1ccccc1Cl,-5.8,27.7,62.4*,-9.4,9.9,12.7,67.5*
O=C(CSc1nc2ccc(Nc3nc(N4CCOCC4)nc(N4CCOCC4)n3)cc2s1)Nc1ccccc1F,-1.5,15.7,72.9*,-1.9,1.5,9.3,78.4*
COc1cc(CNC[C@H]2O[C@@H](n3cc(C)c(=O)[nH]c3=O)C[C@@H]2O)ccc1OCc1cccc(Cl)c1,.,-4.1,6.8,.,17.3,-5.4,.
C=CC[C@@H](CC(=O)N(CCO)Cc1ccccc1)C(=O)N[C@H](COC(=O)[C@@H](CC=C)Cc1ccc(F)cc1)C(C)(C)C,1.4,-8.6,85.4*,-4.6,-2.3,30.1,89.5*
CCOc1ccccc1NC(=O)c1cccc(NC(=O)c2ccco2)c1,-1.9,2.7,79.2*,-3.7,14.3,1.3,82.0*
Cc1ccsc1C(=O)N1CCN(C(=O)c2ccco2)CC1,-4.7,-1.6,-1.3,-6.2,4.1,4.4,.
CCOc1ccc(CCNC(=O)c2cc3sc(Cl)cc3n2C)cc1OCC,-4.9,-10.9,59.8*,-6.3,-3.6,-0.8,40.7*
COc1cc(-c2cnc3c(NC=O)cc(-c4cccnc4)cn23)cc(OC)c1OC,.,3.4,53.5*,.,76.0*,.,46.0*
COC(=O)c1c(NC(NC(=O)C(C)(C)C)C(Cl)(Cl)Cl)sc2c1CCC2 (stereo unspecified),-3.6,-2.9,58.9*,-3.3,17.7,37.2,65.1*
CC(C)CCN(CCC(C)C)C/C(O)=C(\C#N)c1nc(-c2ccccc2)cs1,4.1,16.1,.,-1.6,-4.7,1.2,.
CC(C)C[C@@H](CN1CCCC1CN1C(=S)NC[C@@H]1Cc1ccc(O)cc1)N1C[C@H](Cc2ccccc2)N(CC2CCCCC2)C1=S (stereo partly specified),.,28.5,53.0*,.,-11.7,25.4,72.6*
Cc1cc(NC(=O)CSc2nc3ccccc3c(=O)n2C2CCCC2)no1,-2.0,-0.2,89.5*,-5.4,5.1,-11.6,69.2*
COc1ccccc1C(=O)NCC(=O)OCc1nnc(-c2ccccc2)o1,.,-4.4,-4.1,.,5.7,4.0,.
O=C(Nc1cccc(-c2csc(Nc3ccc(Cl)cc3)n2)c1)c1cccc(C(F)(F)F)c1,-1.5,10.2,54.0*,18.8,-10.8,10.2,65.2*
